PTEN del growth: growth suppression of PTEN-null HCT116, primary screen, cell-based, CellTiter-Glo; HCT116 PTEN-null viability, 60 h; active compounds read low; viability, % at 10 µM; actives 1.2% (n = 140,000); AID 827, 2007;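 active = viability at or below a set limit, 4 SD under the median of all tested compounds, cut at about 3.7% in these data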;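 also: PTEN knockout HCT116 line with beta catenin targeted HCT116 as companion control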
HCT116 bCat-KO: primary screen for growth suppressors in beta-catenin knockout HCT116 cells (colon tumor, human); viability, % at 10 µM; actives 1.5% (n = 140,000); HCT116 beta-catenin knockout viability, CellTiter-Glo, 60 h; active compounds read low; AID 818, 2007;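 active = viability at or under a set limit, the compound median less 4 SD, cut at about 6% in these data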;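 also: 0% = Hyamine 1622 control at 20 µM and 100% = untreated cell control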
ROMK mod: ROMK potassium channel modulators, primary screen, cell-based, thallium flux, MLSMR library | ATP-sensitive inward rectifier potassium channel 1 (Homo sapiens), P48048 | B-score at 10 µM | AID 1918, 2009 | Tet-inducible ROMK, thallium flux fluorescence; actives lie on both sides | actives 2% (n = 130,000);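 active = signal ratio slope over the read window, or its plate-corrected B-score, at least 3 SD from the plate mean, either direction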;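 also: B-score of the F/F0 ratio slope over 7 to 12 s after thallium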
Lmaj promast: Leishmania major promastigote growth inhibition, primary screen; Leishmania major promastigotes, resazurin fluorescence viability; inhibition, % at 10 µM; AID 1063, 2008; actives 9% (n = 200,000); in the data active = inhibition above about 50%;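 also: promastigotes grown with compound for 44 hours at 28 °C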
Insulin prom inh: inhibitors of insulin promoter-driven GFP, primary screen, imaging, TRM-6 cells (human fetal islet line), eGFP reporter, cell count; reporter expression induced with tamoxifen; actives 0.9% (n = 130,000); inhibition, % at 2 µM; AID 1273, 2008;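 active = inhibition above the mean plus 3 SD, with well images judged a real hit on visual review, cut at about 60% in these data, passing the limit was not always enough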
p97 ATPase inh: inhibitors of human p97 ATPase, primary screen, biochemical; recombinant p97 ATPase, Kinase-Glo ATP luminescence, 3 h; inhibition, % at 8 µM; actives 0.42% (n = 220,000); AID 1481, 2009; in the data active = inhibition above about 15%;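 also: 0% = DMSO vehicle and 100% = wells lacking enzyme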
Lmaj promast 1uM: Leishmania major promastigote growth inhibition, confirmation, 1 µM repeat of primary hits. inhibition, % at 1 µM. shares compounds with Lmaj promast. L. major promastigote growth, resazurin fluorescence, 48 h. actives 13% (n = 1,100);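 active = inhibition above about 50% in both repeat tests, limit read from the data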
* = called active by the depositor; . = no result shown. This is a sample that favours compounds with a hit; in the whole collection about 10% have one here.

SMILES	PTEN del growth	HCT116 bCat-KO	ROMK mod	Lmaj promast	Insulin prom inh	p97 ATPase inh	Lmaj promast 1uM
Cc1cccc(Cn2nnc3c2C(=O)c2ccccc2C3=O)c1	3.0*	4.5*	.	100.0*	-69.2	5.9	-26.4
O=c1c2sc3nc(N4CCOCC4)c4c(c3c2ncn1CCc1ccccc1)CCCC4	66.7	64.6	.	73.8*	-10.0	5.5	-10.7
CC(C)CC(c1nnnn1Cc1ccc2c(c1)OCO2)N1CCC(C(N)=O)CC1 (centres undefined)	.	.	-0.651	-2.9	.	1.8	.
N#Cc1ccc(-c2csc(NC3=NCCCCC3)n2)cc1	77.2	68.5	.	87.1*	16.9	0.6	-5.2
CCSCc1nnc(SCC(=O)Nc2ccc(OC)cc2)n1C	.	.	0.151	0.9	-82.3	2.3	.
CC(=O)NNC(=O)c1csc(-c2csc(C)n2)n1	.	.	.	.	.	2.7	.
CC(=O)C1=C(O)C=C(c2ccco2)CC1c1ccco1 (centres undefined)	86.3	88.7	-0.283	4.2	.	4.5	.
COc1ccc(OC)c(S(=O)(=O)N2CCC(C(=O)N3CCc4ccccc4C3)CC2)c1	86.4	91.5	.	10.3	42.5	-5.8	.
CNCCC(Oc1ccc(C(F)(F)F)cc1)c1ccccc1 (centres undefined)	54.7	48.6	.	89.9*	-33.3	3.2	-19.5
COC(=O)c1cc2ccsc2n1Cc1nc(-c2ccc(OC)cc2)oc1C	76.1	83.5	-0.246	99.9*	-22.2	-5.8	93.5*
O=C(COC(=O)c1ccc(S(=O)(=O)N2CCCC2)cc1)NCc1ccccc1	108.3	97.8	.	-3.1	21.2	2.6	.
COc1ccc(N=Cc2c(O)n(-c3cccc(C)n3)c(=O)c3ccccc23)c(OC)c1	.	.	0.146	.	.	5.4	.
COc1ccc(C2=NCC(CSc3nnc(-c4ccc5c(c4)OCO5)o3)S2)cc1 (centres undefined)	65.4	66.0	.	88.3*	33.3	3.1	91.0*
O=[N+]([O-])c1ccccc1S(=O)(=O)Oc1ccc(C(=S)N2CCOCC2)cc1	77.1	73.2	.	81.3*	-6.9	-1.6	-21.5
NC(=O)CN(N=Nc1cccc([N+](=O)[O-])c1)c1cccc([N+](=O)[O-])c1	.	.	0.33	55.0*	.	-0.8	28.0
Clc1ccc(-c2nnc(-c3ccco3)nc2N2CCCCC2)cc1	70.0	74.9	-0.0431	64.4*	-29.4	0.3	25.2
CN(c1cccc(NC(=O)c2ccc(C(C)(C)C)cc2)c1)S(C)(=O)=O	.	.	-1.19	16.9	.	-3.0	.
COC(=O)c1ccccc1NC(=O)C12CC3CC(C1)CC(n1cnc(Cl)n1)(C3)C2	74.2	72.2	-0.0211	9.6	-33.3	-1.1	.
Cc1ccc(OCCCCn2ccnc2)c(Cl)c1	87.7	90.2	.	98.3*	72.7*	-0.5	73.8*
COC(=O)C(=C/C(C)=C/c1cccs1)C(=O)OC	.	.	-1.63	62.0*	33.3	5.0	20.6
O=C1CC(Cc2ccccc2)C(=O)N1CCCn1ccnc1 (centres undefined)	105.1	96.0	0.21	98.8*	42.1	6.7	-4.8
COc1ccc(/C=N/Nc2ccccn2)cc1O	.	.	.	.	.	7.1	.
COc1ccc(-n2nnnc2S(=O)(=O)CC(=O)N2CCCCC2)cc1	1.3*	1.7*	.	92.5*	.	3.9	19.4
N#C/C(=C\c1cn(CCOc2ccccc2)c2ccccc12)C(=O)NCc1cccs1	86.5	76.6	0.156	55.0*	-16.7	5.2	-13.4
Cc1ccc(-c2csc(=S)n2CC(=O)OCC(=O)NC(C)C(C)C)cc1 (centres undefined)	87.3	81.0	.	63.6*	13.9	0.3	-19.1
SMILES	PTEN del growth	HCT116 bCat-KO	ROMK mod	Lmaj promast	Insulin prom inh	p97 ATPase inh	Lmaj promast 1uM
c1ccc2oc(-c3ccn[nH]3)cc2c1	.	.	.	.	.	4.4	.
CSCC[C@H](NC(=O)Nc1ccc(S(N)(=O)=O)cc1)C(=O)O	.	.	.	.	.	8.4	.
Nc1c(C(=O)NCCN2CCOCC2)c2nc3ccccc3nc2n1CCc1ccccc1F	3.8*	3.6*	.	64.7*	.	-5.6	-14.1
Cn1c(NC(=O)c2ccco2)c(-c2ccccc2)c(=O)c2ccccc21	100.7	100.9	.	2.6	53.9	5.4	.
Cc1ccc(S(=O)(=O)N2CCN(C(=O)CC3CCCC3)CC2)cc1	92.3	82.9	0.373	2.7	.	-2.8	.
Cc1ccc(CC2CC(=O)N(CCc3ccccc3)C2=O)cc1 (centres undefined)	.	.	0.164	0.4	.	1.6	.
CCOC(=O)c1cnn(-c2nc(SC)nc3sc4c(c23)CCCC4)c1N	64.5	73.6	.	59.7*	-23.3	0.2	-0.7
COc1ccc2cc(-c3[nH]ncc3CN3CCCC3c3nonc3C)ccc2c1 (centres undefined)	.	.	-0.35	23.7	.	3.5	.
C=CCSC(=C(C#N)C#N)c1cc2c([nH]1)CCCC2	1.9*	2.6*	.	100.4*	-35.7	5.3	30.5
COCc1cc(=O)[nH]c(/N=C(\N)Nc2cccc(Cl)c2)n1	.	.	1.77	-1.6	61.1	-1.6	.
CCOC(=O)C1(Cc2ccc(Cl)cc2)CCN(C(=O)c2sc(C)nc2C)CC1	.	.	0.2	10.3	8.7	0.0	.
CC(/C=N/NC(=O)c1cc(-c2cccs2)[nH]n1)=C\c1ccccc1	92.1	92.0	.	0.3	.	3.7	.
CCN1N=C(c2ccccc2)Cn2c1nc1ccccc12	76.5	64.6	-0.816	49.8	53.1	-5.7	.
CCc1ccc(N=c2c([N+](=O)[O-])nn(-c3ccc4c(c3)OCCO4)n2O)cc1	.	.	0.249	48.8	20.0	6.8	.
O=C(COC(=O)C1CC1)NCc1ccccc1Cl	102.6	100.3	0.0313	-0.7	-67.6	4.9	.
Cc1ccc(C2CC(=O)c3cnn(-c4nc(C)cc(C)n4)c3C2)cc1 (centres undefined)	95.7	83.6	0.8	74.8*	-131.0	3.0	15.6
CC[n+]1c(/C=C/C=C/N(C(C)=O)c2ccccc2)sc2cc(OC)ccc21	4.4	6.0*	-0.974	87.9*	-270.4	3.1	28.9
Cc1ccc(N(C(=O)c2cnccn2)C(C(=O)NC2CCCCC2)c2ccc(O)cc2)cc1 (centres undefined)	.	.	0.0703	-5.8	.	-4.3	.
COc1ccc(-n2cc(CN3CCCC3)c(-c3cccc(F)c3)n2)cc1	.	.	.	44.4	.	5.1	.
CCOC(=O)Cc1cc(-c2ccc(F)cc2)nc2ccc3ccccc3c12	89.3	86.4	.	67.6*	27.6	4.8	7.1
COc1ccccc1-n1cnc2c(c1=O)c1nc3ccccc3nc1n2-c1ccc(C)c(C)c1	17.8	30.0	.	97.5*	.	0.3	96.6*

Compound activity deposited in PubChem BioAssay by several laboratories.
